“And” between values parts separate entries of the source, which are not always exact repeats. Equal entries are not always repeated. This is part of a sample that, as a whole, favours compounds with a hit. Of some 83,000 tested, about 20% had one in any assay.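 A percent growth of 40 corresponds to 60% growth inhibition; 0 means no net growth; -100 means all cells died. Active threshold: below 10.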 Values without a mark were called inactive. The source made the active and inactive calls.

Holding throughout (assay): NCI-60 one-dose screen, 48 h (100 = growth as untreated, 0 = no growth, -100 = all killed)
Common to all, as to details: 10 µM unless noted

Assay [1] concerns NCI-H23 lung.
Assay [2] has as its system NCI-H226 lung.
The test system of assay [3] is NCI-H322M lung.
Assay [4] relates to HOP-62 NSCLC.
Assay [5] concerns NCI-H460 lung.
Assay [6] relates to HOP-92 NSCLC.
Assay [7] relates to NCI-H522 lung.
The test system of assay [8] is A549/ATCC NSCLC.
The test system of assay [9] is 786-0 renal.
Assay [10] deals with COLO 205 colon.
For assay [11], the system named is DU-145 prostate.
For assay [12], the system named is K-562 leukemia.
In assay [13] the test system is MALME-3M melanoma.
Assay [14] concerns MDA-MB-231 breast.
For assay [15], the system named is RXF 393 renal.
Assay [16] relates to SF-268 CNS.
The subject of assay [17] is SF-295 CNS.
Assay [18] has as its system SF-539 CNS.
The subject of assay [19] is UACC-257 melanoma.
Assay [20] has as its system M14 melanoma.

As for `COc1ccc(CN)cc1OC`, the growth in [1] is 101% and 104%; in assay [2], 113% and 105%; in assay [3] it was 135% and 96.9%; in assay [4] it was 107% and 101%; in [5] it was 124% and 102%; in assay [6] it was 108%. For the same compound, the growth in assay [7] was 107% and 98.5%; in assay [8], 108% and 102%; in assay [9] it was 105% and 101%; in assay [10] it was 122% and 109%; in [11], 111% and 106%; in [12] it was 131%. Besides, the growth in assay [13] is 96.8%; in assay [14] it was 109% and 107%; in assay [15], 126%; in [16] it was 108% and 98.9%; in assay [17], 104%; in assay [18] it was 105% and 99.3%. The growth in assay [19] was 106% and 101%; in assay [20], 110% and 98.7%.
As for `C(=NC1CCCCC1)=NC1CCCCC1`, the growth in [1] is 106% and 31.1%; in assay [2], 103% and 57%; in [3], 117% and 99.1%; in assay [4] it was 109% and 86.8%; in [5], 107% and 100%; in assay [6], 92.8% and 62.3%. Moreover, the growth in assay [7] was 91.8% and 85.2%; in assay [8], 111% and 87%; in [9], 104% and 87.1%; in assay [10] it was 115% and 88.6%; in assay [11], 107% and 97.9%; in assay [12], 97.8% and 69%. For the same compound, the growth in assay [13] is 108% and 53.2%; in assay [14], 97.2% and 88.3%; in assay [15], 109% and 94.6%; in [16], 108% and 88.2%; in assay [17], 87%; in assay [18] it was 101% and 97.7%. The growth is 133% and 44.3% in [19]; 115% and 87.1% in [20].
Take `O=C(Cc1ccccc1)c1ccccc1`: the growth in assay [1] is 94.5%; in assay [2], 102%; in assay [3], 103%; in [4], 98.5%; in assay [5], 98.9%; in [6], 88.1%. Besides, the growth in [7] was 103%; in [8], 107%; in assay [9], 102%; in [10] it was 102%; in assay [11] it was 105%; in assay [12] it was 104%. Also, the growth was 98.7% in assay [13]; 110% in [14]; 103% in [15]; 103% in assay [16]; 112% in [17]; 98.8% in assay [18]. Also, the figures for the growth in [19] and in [20] were 98% and 107%, respectively.
With `C[C@@]12CCCc3coc(c31)C(=O)c1cc3c(cc12)C(=O)C1=C(NCCS1(=O)=O)C3=O`, the growth was -36.4% (active) in assay [1]; 7.87% (active) in assay [2]; -6.28% (active) in [3]; -9.65% (active) in assay [4]; 0.0882% (active) in assay [5]; -30.6% (active) in assay [6]. For the same compound, the growth is -55.6% (active) in assay [7]; -10.7% (active) in assay [8]; 6.38% (active) in [9]; -78.1% (active) in [10]; -91.8% (active) in [11]; -38.6% (active) in [12]. The growth was -98.2% (active) in [13]; -23.7% (active) in [14]; 6.73% (active) in assay [15]; -1.36% (active) in assay [16]; 2.57% (active) in [17]; -63.4% (active) in [18]. The growth is -94.2% (active) in assay [19] and -80.9% (active) in assay [20].
As for `Cc1ccccc1-n1c(/C=C\c2ccccn2)nc2ccccc2c1=O`, the growth in [1] is 55.5%; in [2], 97.8%; in [3], 44.9%; in assay [4], 107%; in assay [5], 68%; in assay [6], 41.2%. Moreover, the growth in assay [7] is 54.8%; in assay [8], 80.4%; in [9] it was -1.31% (active); in assay [10] it was 94.2%; in assay [11], 21.3%; in assay [12], 23.8%. In addition, the growth in assay [13] is 59.5%; in assay [14], 77.1%; in assay [15], 7.42% (active); in [16], 61.7%; in assay [17], 74.4%; in assay [18], 82.8%. Further, the values for the growth in assay [19] and in assay [20] were 81.8% and 64.9%, respectively.
Regarding `CC[C@H](CC[C@@H](C)[C@H]1CC[C@H]2[C@@H]3CC[C@H]4C[C@]5(CC[C@]4(C)[C@H]3CC[C@]12C)OO[C@](C)(C(F)(F)F)O5)C(C)C`, the growth in assay [1] is 92.3%; in assay [2], 89.7%; in [3], 91.5%; in assay [4], 81.7%; in assay [5], 95.1%; in assay [6], 87.4%. In addition, the growth in [7] was 92.8%; in assay [8] it was 95.3%; in [9], 97%; in assay [10], 96.4%; in assay [11], 97.2%; in assay [12], 93.9%. Also, the growth was 86% in [13]; 94.5% in [14]; 106% in assay [15]; 87.4% in assay [16]; 94.6% in assay [17]; 97.8% in assay [18]. Further, the growth was 95.3% in assay [19] and 97.1% in assay [20].
On to `O=[N+]([O-])c1ccc2scc3c4ccccc4nc-3c2c1`, for which the growth in assay [1] is 30.7%; in [2], -32.4% (active); in assay [3] it was 58.1%; in [4], 2.95% (active); in assay [5], 42.7%; in [6] it was -61.8% (active). Further, the growth is -88.8% (active) in assay [7]; 18.9% in assay [8]; -82.9% (active) in [9]; -55.6% (active) in assay [10]; -7.89% (active) in assay [11]; 3.96% (active) in [12]. Moreover, the growth in [13] is -45% (active); in assay [14] it was -76.1% (active); in assay [15], -96.8% (active); in assay [16], -0.718% (active); in assay [17], 84.7%; in [18], -45% (active). Further, the growth in [19] is -59.9% (active); in assay [20], -54.8% (active).

Values taken from PubChem BioAssay (NCI).
